Compound activity from PubChem BioAssay.
MPTP block: inhibitors of mitochondrial permeability transition pore | isolated mouse mitochondria, Ca2+ swelling absorbance, 30 min | inhibition, % at 10 µM | 1.4% of 360,000 active;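 active means inhibition of 50% or more, scaled per plate between neutral and stimulator controls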;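 further: 0% = DMSO wells given calcium and 100% = 1 mM EGTA wells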
CSC inhib: blocks cancer stem cells; cancer stem cell-like cells viability, luminescence; inhibition, % at 7.5 µM; 1.1% of 300,000 active; in the data active means inhibition above about 75%; tested in HMLE shEcad cells
GRIN3A LBD mod: modulators (binders) of human NR3A ligand-binding domain | NR3A LBD differential scanning fluorimetry, Tm shift; 0% = protein alone, 100% = glycine-bound protein | Tm shift relative to glycine control, % at 25 µM | 2.5% of 340,000 active;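 active means melting temperature shift of at least 10% of the positive control shift, at one fixed dose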
Beta cell apopt: blocks beta cell apoptosis; INS-1E cytokine-induced death, ATP luminescence, 48 h; percent of positive-control rescue, neutral wells zero; protection from apoptosis, % (test concentration not listed); 0.8% of 300,000 active; AID 435005;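 active means Every replicate reaches about 75%, or at least half do and their mean reaches it too, limit read from the data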;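 further: 0% = cytokine-treated negative control wells and 100% = positive control rescue; higher means more ATP so stronger rescue from cytokine killing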
SKKanGAS inh: inhibitors of SKKanGAS S. pyogenes growth in kanamycin (SK-promoter or general growth effect); inhibition, % at 7.5 µM; BacTiter-Glo, 6 h; 1.3% of 300,000 active;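 active means mean replicate score, as percent of positive control median, at least 50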;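 further: strain carries kanamycin resistance gene driven by streptokinase promoter and grows in 40 µg/ml kanamycin; loss of luminescence reflects streptokinase promoter inhibition or plain growth inhibition; 0% = median of DMSO wells and 100% = positive control at its reference dose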
Mdm2 MdmX PPI: disrupts the human Mdm2-MdmX interaction; SaOS-2 split-luciferase Mdm2/MdmX complementation, luminescence; inhibition, % at 8 µM; 3% of 330,000 active;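 active means inhibition of at least 50% at 8 µM in the primary screen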
MPTP counter: mitochondrial membrane potential, counter-screen | isolated mitochondria, Rhodamine 123 fluorescence | 78% of 5,000 active | shares compounds with MPTP block | AID 624504 | inhibition, % at 10 µM; in the data active means inhibition above about 22%;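 further: 0% = DMSO vehicle and 100% = positive control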
MPTP abs DR: dose response confirmation of mitochondrial permeability transition pore inhibitors; isolated mitochondria swelling, absorbance; 58% of 780 active; shares compounds with MPTP block; IC50, µM; in the data active means IC50 below about 20 µM
MPTP cs DR: active in counter-screen for permeability transition pore inhibitors | AID 651564 | IC50, µM | 49% of 780 active | shares compounds with MPTP block | isolated mitochondria counterscreen, fluorescence read-out; in the data active means IC50 below about 80 µM
* = called active by the depositor. Hits are enriched below; roughly 6.9% of the tested compounds scored in any of these assays.

For O=C(NCCCl)Nc1ccc(Cl)c([N+](=O)[O-])c1 the results were MPTP block 81*, CSC inhib 2, GRIN3A LBD mod -3, Beta cell apopt -4, SKKanGAS inh -3, Mdm2 MdmX PPI 18 and MPTP counter 93*.
Screening O=C(Nc1ccc(Cn2ccnc2)cc1)c1cccc(C(F)(F)F)c1 returned MPTP block 0, GRIN3A LBD mod 1, SKKanGAS inh -5 and Mdm2 MdmX PPI 25.
`CC(Sc1nnc(-c2cccnc2)o1)C(=O)NC1CCCC1` (centres undefined) gave MPTP block -1, GRIN3A LBD mod 0, Beta cell apopt -2 and Mdm2 MdmX PPI 23.
O=C(c1cccc(S(=O)(=O)N2CCN(c3ccccc3)CC2)c1)N1CCCC(C(F)(F)F)C1 (centres undefined) was read as MPTP block 68*, CSC inhib 1, GRIN3A LBD mod 2, Beta cell apopt 34, SKKanGAS inh -2, Mdm2 MdmX PPI 22 and MPTP counter 71*.
COc1ccc(NC(=S)NC(NC(=O)c2ccccc2Cl)C(Cl)(Cl)Cl)c([N+](=O)[O-])c1 (centres undefined) was read as MPTP block 66*, CSC inhib 29, GRIN3A LBD mod 10, Beta cell apopt 9, SKKanGAS inh 23, Mdm2 MdmX PPI -30 and MPTP counter 66*.
`Nc1ccc(C#Cc2c(-c3ccsc3)oc3ccc(N4CCOCC4)cc23)cc1` gave MPTP block 3, CSC inhib -13, GRIN3A LBD mod -12, SKKanGAS inh 28 and Mdm2 MdmX PPI 27.
For CCN1CCN(C(=O)CS(=O)(=O)Cc2nc(-c3cccc(OC)c3)oc2C)CC1 the results were MPTP block -1, CSC inhib 4, GRIN3A LBD mod -2, Beta cell apopt -9, SKKanGAS inh -3 and Mdm2 MdmX PPI 20.
CCCSc1nnc(NC(=O)c2sc3nc(-c4cccs4)ccc3c2N)s1 was read as MPTP block 76*, CSC inhib 41, GRIN3A LBD mod 6, Beta cell apopt -2, SKKanGAS inh 24, Mdm2 MdmX PPI -7 and MPTP counter 32*.
For O=C(NCc1ccccn1)C1(C(F)(F)F)C/C(=C\CCO)CCCO1 (centres undefined) the results were MPTP block -1, CSC inhib 8, GRIN3A LBD mod 1, SKKanGAS inh 4 and Mdm2 MdmX PPI 13.
`CCC(O)(CC)C(=O)N/N=C/c1cc(Br)cc(Br)c1O` gave MPTP block 83*, CSC inhib inconclusive, GRIN3A LBD mod -6, Beta cell apopt 28, SKKanGAS inh 89*, Mdm2 MdmX PPI 43 and MPTP counter 46*.
FC(F)Oc1ccc(NC(=S)NC2CCSc3ccccc32)cc1 (centres undefined) was read as MPTP block 83*, CSC inhib -14, GRIN3A LBD mod 17*, Beta cell apopt -4, SKKanGAS inh 23, Mdm2 MdmX PPI 35 and MPTP counter 79*.
Screening O=C(Nc1cccc(Cl)c1)c1ccc(F)c(S(=O)(=O)NCc2cccs2)c1 returned MPTP block 77*, CSC inhib 31, GRIN3A LBD mod 13*, Beta cell apopt -2, SKKanGAS inh -4, Mdm2 MdmX PPI 27 and MPTP counter 84*.
`CNC(=S)N1N=C(c2ccc(C)cc2)CC1c1cc(OC)ccc1OC` (centres undefined) gave MPTP block -2, CSC inhib 44, GRIN3A LBD mod 1, SKKanGAS inh -8 and Mdm2 MdmX PPI 48.
For CCN(CC)CCCN(C(=O)c1ccccc1C)c1nc(-c2ccc(OC)cc2)cs1 the results were MPTP block 1, CSC inhib -2, GRIN3A LBD mod 1, Beta cell apopt 3, SKKanGAS inh -1 and Mdm2 MdmX PPI 30.
`CNc1ccc(N=Nc2cccc3ncccc23)cc1` gave MPTP block 4 and GRIN3A LBD mod -13.
`CC(=O)Nc1ccc(-c2nnn(CC(=O)c3ccc(F)cc3)n2)cc1Cl` gave MPTP block 2, CSC inhib -6, GRIN3A LBD mod 1, Beta cell apopt -2, SKKanGAS inh -5 and Mdm2 MdmX PPI 13.
